Screens (PubChem)
Hits are enriched below; roughly 2.7% of the tested compounds scored in any of these assays.
TMEM16A inh – blocks the mouse calcium-activated chloride channel TMEM16A | HEK293 TMEM16A/YFP iodide influx fluorescence, ionomycin | AID 588511 | normalized B-score (activity score, 25-100; higher = stronger inhibition) at 10 µM | actives 1.2% (n = 310,000);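 active = ratio plate-corrected score three or more library SD toward inhibition, starting fluorescence score within five deviations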;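 note: score derived from kinetic fluorescence span divided by baseline fluorescence per well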
ANO1 activ – activates or potentiates the mouse TMEM16A chloride channel; Q8BHY3; HEK293 TMEM16A/YFP-H148Q/I152L, iodide quench fluorescence; stronger effect = lower value; actives 0.3% (n = 340,000); B-score at 10 µM; AID 623877;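 active = fluorescence-ratio B-score plate-corrected deviation score at least 3 library SD below zero, with starting fluorescence score within 5 deviations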;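 note: channel opened by trigger with iodide after compound preincubation; score built on the fluorescence ratio of max minus min over baseline; more negative score means more quench and so TMEM16A activation or potentiation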
CHT allo act – allosteric activators of human choline transporter CHT. B-score at 10 µM. actives 0.49% (n = 310,000). AID 488977. CHT-expressing cells, membrane potential dye, choline EC20; stronger effect = higher value; LV-AA mutant CHT in HEK293 cells. Q9GZV3;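 active = initial fluorescence not abnormally high and integrated response B-score, plate-corrected, over 3 SD above library mean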
CHT inh – inhibits the human high affinity choline transporter; actives 0.86% (n = 310,000); CHT-expressing cells, membrane potential dye, choline response; stronger effect = lower value; B-score at 10 µM; AID 488975; Q9GZV3;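 active = B-score over 3 SD under the library average, and starting fluorescence ratio not unusually high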;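 note: choline stimulus applied at its EC90 after an EC20 pre-addition; B-score computed on integrated fluorescence ratio after choline addition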
IDE inh – inhibitors of human insulin-degrading enzyme in cells; P14735; HEK cells, FAbetaB cleavage, fluorescence polarization; inhibition, % at 5.59 µM; actives 0.41% (n = 320,000);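 active = percent inhibition above the average of all tested compounds plus 3 SD, set per screening campaign, cut at about 16% in these data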;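 note: IDE supplied by intact live HEK cells; FP after avidin binding of uncleaved biotin substrate so inhibition keeps polarization high; 0% = DMSO wells and 100% = 60 µM reference IDE inhibitor Ii1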
Target sequence (P14735 whole entry, looked up): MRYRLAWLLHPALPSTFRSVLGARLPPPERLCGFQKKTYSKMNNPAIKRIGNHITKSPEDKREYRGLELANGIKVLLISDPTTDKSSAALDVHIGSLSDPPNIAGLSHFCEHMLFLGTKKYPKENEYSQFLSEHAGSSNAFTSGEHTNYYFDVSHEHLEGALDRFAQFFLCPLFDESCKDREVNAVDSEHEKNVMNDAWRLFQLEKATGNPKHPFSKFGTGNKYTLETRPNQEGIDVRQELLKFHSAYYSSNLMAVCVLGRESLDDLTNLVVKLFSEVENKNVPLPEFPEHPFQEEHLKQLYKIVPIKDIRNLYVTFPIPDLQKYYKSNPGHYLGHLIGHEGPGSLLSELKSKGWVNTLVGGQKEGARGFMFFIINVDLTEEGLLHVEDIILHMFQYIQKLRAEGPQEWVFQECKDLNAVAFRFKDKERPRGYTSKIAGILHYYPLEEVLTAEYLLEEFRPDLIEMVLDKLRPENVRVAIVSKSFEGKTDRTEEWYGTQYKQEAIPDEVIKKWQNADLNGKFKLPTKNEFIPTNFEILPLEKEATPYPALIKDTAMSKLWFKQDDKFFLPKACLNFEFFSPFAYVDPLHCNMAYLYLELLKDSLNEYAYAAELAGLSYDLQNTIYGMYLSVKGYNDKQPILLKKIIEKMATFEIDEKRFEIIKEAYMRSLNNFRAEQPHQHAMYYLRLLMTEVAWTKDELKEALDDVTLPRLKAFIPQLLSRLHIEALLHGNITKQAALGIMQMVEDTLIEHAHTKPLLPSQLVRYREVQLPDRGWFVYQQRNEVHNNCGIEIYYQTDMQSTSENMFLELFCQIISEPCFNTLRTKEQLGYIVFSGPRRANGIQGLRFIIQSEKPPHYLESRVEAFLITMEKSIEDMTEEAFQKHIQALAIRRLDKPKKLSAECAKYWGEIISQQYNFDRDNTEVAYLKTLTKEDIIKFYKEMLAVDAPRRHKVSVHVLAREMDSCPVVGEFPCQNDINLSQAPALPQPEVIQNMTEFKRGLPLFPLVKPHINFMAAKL
IDE cell activ – IDE (human) activation, cell-based; P14735; activation, % at 5.96 µM; HEK cells, FAbeta-B cleavage, fluorescence polarization; 0% vehicle, 100% cell-free pure enzyme wells; AID 493087; actives 0.073% (n = 340,000);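 active = activation above the mean of all tested compounds plus 3 SD, set per screening campaign, cut at about 17% in these data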
CHT act confirm – human CHT activation, confirmatory screen | CHT-expressing cells, membrane potential dye fluorescence (FDSS); % of choline EC20–EC90 response window; HEK293 expressing CHT LV-AA mutant; choline added at its EC20 | AID 504833 | actives 91% (n = 2,500) | shares compounds with CHT allo act | activation, % at 10 µM;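 active = primary screen active, with duplicate mean activation above negative control mean plus 3 SD, cut at about 11% in these data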
HEK293 MP dye – counter-screen for CHT activators: effect in parental HEK293 cells. shares compounds with CHT allo act. membrane potential dye fluorescence (FDSS); measured after EC20 choline addition. ratio readout change at 10 µM, hits read low. actives 62% (n = 2,500). AID 623908;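 active = duplicate-averaged ratio beyond 3 SD from buffer wells, up or down, though filed actives are nearly all decreases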
* hit, by the source's call; i = inactive; nt = no result shown.

SMILES	TMEM16A inh	ANO1 activ	CHT allo act	CHT inh	IDE inh	IDE cell activ	CHT act confirm	HEK293 MP dye
CC[n+]1c(/C=C/N(C)c2ccccc2)sc2ccc(Cl)cc21	i	i	i	i	1	0	15*	-39*
COc1ccc2c3c([nH]c2c1)C(C)=NCC3	i	i	i	i	3	0	33*	-43*
CCCC[N+]12CCC(CC1)C(=C(c1ccccc1)c1ccccc1)C2	i	i	9.4*	i	3	5	61*	i
Cc1cccc(NP(=O)(Oc2ccccc2F)Oc2ccccc2F)c1	i	i	i	i	6	6	23*	i
Cn1c(O)c(/C=N/c2ncccn2)c(=O)n(C)c1=O	i	i	i	i	1	-9	38*	-36*
COc1ccc(-c2cc(=O)oc3c(C)c(OC(C)C(=O)N4C[C@H]5C[C@@H](C4)c4cccc(=O)n4C5)ccc23)cc1 (stereo partly drawn)	i	i	i	i	16	-16	nt	nt
CC12Cc3cn[nH]c3C=C1CCC1C2CCC2(C)C1CCC2(C)O (stereo not drawn)	nt	i	nt	nt	nt	-13	nt	nt
CN(C)c1ccc(/C=C/C=C/c2sc3ccccc3[n+]2C)cc1	i	i	i	i	5	3	nt	nt
CCCc1nc2ccc(Br)cc2c(=O)n1-c1ccc([N+](=O)[O-])c(C(F)(F)F)c1	100*	i	i	i	0	-4	2	i
COc1ccc(CNCCc2ccc3c(c2)OCO3)cc1Br	i	i	i	i	0	6	nt	nt
CN1CCN(c2ccc([N+](=O)[O-])c(SCCO)c2)CC1	i	i	6.8*	i	3	-1	37*	-65*
COC(=O)C1=C(c2c(C)noc2C)C[C@@H]2CC[C@H]1N2C(=O)NCCNC(C)=O	nt	i	nt	nt	7	0	nt	nt
C[C@]12CCC(=O)C=C1C=CC1C2CC[C@@]2(C)C1CC[C@@H]2O (stereo partly drawn)	nt	i	nt	nt	nt	2	nt	nt
O=C(Nc1ccccc1)c1cc([N+](=O)[O-])ccc1N1CCNCC1	i	i	i	i	-1	0	nt	nt
COc1cccc(-n2c(/C=C/c3ccccn3)nc3ccccc3c2=O)c1	i	i	i	i	nt	2	nt	nt
C[n+]1ccc(-c2cc[n+](C)cc2)cc1	i	i	11*	i	1	-8	85*	-100*
OC(Cn1c2ccccc2c2ccccc21)C[n+]1cccc2ccccc21 (stereo not drawn)	i	i	i	i	-2	5	39*	-38*
CC(C)(C)C(=O)N1Cc2ccccc2-n2nncc2C1	nt	i	nt	nt	nt	0	nt	nt
Nc1c(C(=O)NCc2ccco2)c2nc3ccccc3nc2n1CCN1CCOCC1	i	i	6.4*	i	10	-2	20*	-21*
CC(=O)OC(C)(C)/C=C/C(=O)[C@](C)(O)[C@H]1[C@H](O)C[C@@]2(C)[C@@H]3CC=C4[C@H](C[C@H](O)C(=O)C4(C)C)[C@]3(C)C(=O)C[C@]12C	nt	i	nt	nt	nt	0	nt	nt
Cc1ccc(-n2c(/C=C/c3ccc4c(c3)OCO4)nc3ccccc3c2=O)cc1	i	nt	i	i	1	nt	nt	nt
CCOc1cc2c(cc1OCC)-n1cccc1C(c1cccc(F)c1)NC2 (stereo not drawn)	i	i	i	i	-5	5	nt	nt
CN1CCN(c2ccc([N+](=O)[O-])c(NCC3CCCO3)c2)CC1 (stereo not drawn)	i	i	6.3*	i	6	-4	52*	-51*
CC(C)(C)C(=O)Nc1ccc(S(=O)(=O)N2CC3CC(C2)c2cccc(=O)n2C3)cc1 (stereo not drawn)	i	i	i	i	2	1	nt	nt
COc1ccc(-n2c(/C=C/c3ccc4c(c3)OCO4)nc3ccccc3c2=O)cc1	i	i	i	i	10	0	nt	nt
SMILES	TMEM16A inh	ANO1 activ	CHT allo act	CHT inh	IDE inh	IDE cell activ	CHT act confirm	HEK293 MP dye
CCC[N+]12CCC(CC1)C(=C(c1ccccc1)c1ccccc1)C2	i	i	6.5*	i	0	-3	16*	i
CN1CCN(c2nc(N(C)C)oc(=O)c2C#N)CC1	i	i	i	i	5	3	54*	-47*
O=C(C[N+]12CCC(CC1)C(C(O)(c1ccccc1)c1ccccc1)C2)c1ccc(Br)cc1 (stereo not drawn)	i	i	i	i	2	1	30*	-22*
Cc1cc(C)n(-c2ccc(NN=C(C#N)C#N)cc2)n1	i	i	i	i	6	9	nt	nt
Fc1ccc(C[n+]2c(-c3ccccc3)cc(-c3ccccc3)cc2-c2ccccc2)cc1	i	nt	8.2*	i	4	nt	32*	i
C[C@]12CCC(=O)CC1CCC1C2CC[C@]2(C)C(OC(=O)CCC(=O)O)CCC12 (stereo partly drawn)	i	i	i	i	-1	7	nt	nt
CC(CC(C)(C)N1CC1)=NO	nt	i	nt	nt	nt	0	nt	nt
C#CC1(O)C=CC2C3CCC4=CC(=O)CCC4C3CCC21CC (stereo not drawn)	i	i	i	i	2	-4	nt	nt
Cc1ccc(-c2nc(N3CCOCC3)s[n+]2-c2ccccc2)cc1	i	i	6.7*	i	2	-15	55*	i
COC(=O)C1=C(c2ccc(F)cc2F)C[C@@H]2CC[C@H]1N2C(=O)N1CCC(O)CC1	nt	i	nt	nt	2	4	nt	nt
CC[C@H]1CC2CN3CCc4c([nH]c5cc(OC)ccc45)[C@](C(=O)OC)(C2)[C@H]13	i	nt	i	i	-5	nt	nt	nt
OCC(Cl)CCl (stereo not drawn)	nt	i	nt	nt	-1	6	nt	nt
O=[N+]([O-])c1ccc2nc(N3CCNCC3)ccc2c1	i	nt	11*	i	6	nt	37*	-51*
CN1CCN(C(=O)OC2c3nccnc3C(=O)N2c2ccc(Cl)cn2)CC1 (stereo not drawn)	i	nt	9.8*	i	1	nt	68*	-60*
COc1ccc(C2=NS(=O)(=O)N(C)C(C(=O)N3CCC4(CC3)OCCO4)=C2)cc1OC	i	i	i	i	3	5	nt	nt
C[n+]1c(-c2ccccc2)sc2ccccc21	i	i	i	i	-3	1	52*	-42*
CCC1(NS(=O)(=O)c2ccc(N)cc2)C(=O)N(C)C(=O)N(C)C1=O	nt	i	nt	nt	nt	3	nt	nt
